Reference: PubChem BioAssay (NCI)
About 83,000 compounds went through this panel and 20% of them were active in at least one assay; those are over-represented in the sample as a whole.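 How to read the values: 0–100, growth inhibition (40 = 60% inhibited); 0, no net growth; -100 to 0, cell death (-40 = 40% of starting cells died; -100 = all dead).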 Values without a mark were called inactive. Active and inactive are the calls of the source. Rule for the calls: active = growth percent below 10; inactive = the rest.

System: HL-60(TB) leukemia
Test: NCI-60 one-dose screen, 48 h (100 = growth as untreated, 0 = no growth, -100 = all killed)
Details: 10 µM unless noted

SMILES	growth
COc1ccc(N=N/N=c2\sc3cc(OC)ccc3n2C)cc1	102%
C=CCNc1ccc2c3c(cccc13)C(=O)N(N1C(=O)c3cccc4cccc(c34)C1=O)C2=O	102%
O=S(=O)(Nc1cc(Sc2nc3ccccc3s2)c(O)c2ccccc12)c1ccc2ccccc2c1	71.6%
COc1ccc(/C=C(\C(=O)NCc2cccnc2)S(=O)(=O)c2ccccc2)cc1OC	33%
COc1ccc(/C=C(/C(=O)N2CCCC2)c2cc(OC)c(OC)c(OC)c2)cc1	-14.7% (active)
COC(=O)[C@]12CC[C@@H](C)[C@H](C)[C@@H]1C1=CC[C@@H]3[C@@]4(C)C(C=O)=C[C@@](C)(COC(=O)c5ccco5)[C@@H]4C(=O)C[C@@]3(C)[C@]1(C)CC2	10.1%
CCOC(=O)C1(C(=O)OCC)N=C(c2ccccc2)C=C1c1ccccc1	87.2%
COc1cc(C2CC(c3c(C)[n+]([O-])c4ccccc4[n+]3[O-])=NN2)cc(OC)c1OC (configuration not stated)	97.8%
O=C1OC(=O)C2C1C1(Cl)C(Cl)=C(Cl)C2(Cl)C2C(=O)OC(=O)C21 (configuration not stated)	98%
[2H]C([2H])([2H])Oc1ccc(/C=C/C(=O)/C=C(/C=C/c2ccc(OC([2H])([2H])[2H])c(OC([2H])([2H])[2H])c2OC([2H])([2H])[2H])OB(F)F)c(OC([2H])([2H])[2H])c1OC([2H])([2H])[2H]	52.3%
N#CCc1ccc([N+](=O)[O-])cc1	53.1%
CNC(=O)c1cc(Oc2ccc(NC(=O)c3nc(S(C)(=O)=O)sc3-c3ccc(F)cc3)cc2)ccn1	27.2%
Cc1cccc(NC(=O)CSc2nc3ccc([N+](=O)[O-])cc3[nH]2)c1	86.1%
CCOC(=O)C1=C(c2ccccc2)N=C2N(c3ccccc3)N=C(C(C)=O)N2C1c1ccc(Br)cc1 (configuration not stated)	96.2%
O=C1CCCCN1c1ccc(C2=NCCCN2)cc1	70.7%
CC1(C)CC(=O)CC2(C1)N=C(N)Nc1nc3ccccc3n12 (configuration not stated)	92.5%
O=C(CCl)N1c2cccc3cccc(c23)N(C(=O)CCl)C1c1cn(-c2ccccc2)nc1-c1cccc([N+](=O)[O-])c1	27.7%
O=C(c1ccc(/C=C/c2n[nH]c3ccccc23)cc1)N1CCNCC1	31.7%
CS(=O)(=O)c1ccc(C(=O)N2N=C(c3ccccc3)CC2c2ccc3c(c2)OCO3)cc1 (configuration not stated)	37%
CC[C@H](C)[C@H](N)C(=O)O	115%
COc1ccc(C(=O)C2C(C#N)C(C#N)C3C=Cc4ccccc4N32)cc1 (configuration not stated)	-7.91% (active)
OC(c1cc2cc(Cl)ccc2c2cc(C(F)(F)F)ccc12)C1CCCCN1 (configuration not stated)	-61.1% (active)
[2H]C([2H])([2H])Oc1ccc(F)cc1/C=C/C(=O)/C=C(O)/C=C/c1cc(F)ccc1OC([2H])([2H])[2H]	77.3%
O=C(O)CCN1C(=O)/C(=C/C(Cl)=C/c2ccccc2)SC1=S	5.78% (active)
COc1c2ccoc2c(/C=C/C=O)c2oc(-c3ccccc3)cc(=O)c12	7.67% (active)
CCCCCCCCCCCCCCCCCCOc1ccccc1CC(=O)OCC[N+]1(C)CCOCC1	56.1%
NC(=O)CC(NC(=O)COc1ccc(Cl)cc1Cl)C(=O)O (configuration not stated)	109%
